Source: PubChem BioAssay
CYP2C19 inhib: inhibitors of human CYP2C19. P33261. 21% of 96,000 active. inhibition, % at 5 µM. CYP2C19 Supersomes, luciferin-H EGE luminescence, 30 min;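 active = CYP2C19 inhibition above a set limit at 5 µM in the primary screen, cut at about 50% in these data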;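 note: plate controls were negative control wells for no effect and 2.5 mM tranylcypromine positive control for full effect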
CYP2C9 inh: inhibitors of human CYP2C9; 20% of 96,000 active; inhibition, % at 5 µM; CYP2C9 Supersomes, luciferin-H conversion, luminescence; P11712; AID 777;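 active = blocking of liver enzyme CYP2C9 beyond about 50% at 5 µM, limit read from the data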
Target sequence (P11712 whole entry, looked up): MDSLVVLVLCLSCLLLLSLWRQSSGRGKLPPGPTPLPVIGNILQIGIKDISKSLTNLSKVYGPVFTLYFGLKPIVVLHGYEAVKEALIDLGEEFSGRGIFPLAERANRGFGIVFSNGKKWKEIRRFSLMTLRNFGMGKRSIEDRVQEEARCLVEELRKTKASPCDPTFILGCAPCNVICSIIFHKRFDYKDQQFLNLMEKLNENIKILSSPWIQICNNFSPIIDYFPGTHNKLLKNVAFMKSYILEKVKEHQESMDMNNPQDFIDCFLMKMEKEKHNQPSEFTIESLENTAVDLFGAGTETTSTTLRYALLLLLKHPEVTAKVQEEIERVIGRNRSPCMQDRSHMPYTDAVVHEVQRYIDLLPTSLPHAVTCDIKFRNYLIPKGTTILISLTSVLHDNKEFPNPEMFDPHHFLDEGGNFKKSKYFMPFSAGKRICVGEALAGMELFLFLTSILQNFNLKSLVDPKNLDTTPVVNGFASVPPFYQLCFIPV
CYP2C9 activ: increases human cytochrome P450 2C9 activity; P11712; recombinant CYP2C9, luciferin-H conversion, luminescence; hits give high values; factor 1 = untreated enzyme, 0 = blocked; activation factor at 5 µM; 1.4% of 96,000 active; AID 1024;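 active = activation factor of 2 or more for CYP2C9 at a 5 µM dose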;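 note: 0 = sulfaphenazole-blocked wells and 1 = vehicle-only wells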
Measles CPE: protection of cells from measles virus | Measles virus-infected cells, CPE protection, absorbance | protection (pct of control), % at 4 µM | 1.5% of 140,000 active; in the data active = protection mostly above about 24%, no sharp cut-off; inactive = mostly below about 26%
CYP2C19 activ: cytochrome P450 2C19 (human) activation | recombinant CYP2C19, luciferin-H EGE luminescence; hits give high values; 0 = fully inhibited enzyme, 1 = untreated enzyme | P33261 | 96,000 tested, under 10 active | AID 1025 | activation factor at 5 µM;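 active = activation factor of at least 2 at 5 µM in the primary screen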;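 note: 0 = wells with 2.5 mM tranylcypromine and 1 = vehicle-only wells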
Numbers without * were called inactive; · = no result shown. In the library only some 22% were active in any assay of this set; here they are far more common.

SMILES | CYP2C19 inhib | CYP2C9 inh | CYP2C9 activ | Measles CPE | CYP2C19 activ
CNC(=O)C1C2C=CC3(O2)C1C(=O)N(CCOC)C3C(=O)NCc1ccc(OC)cc1 (centres undefined) | -18 | -16 | 1.2 | 6 | 1.2
CCn1cc(/C=N\NC(=O)c2csc3ccccc23)c(C)n1 | 8 | 10 | 0.9 | 14 | 0.9
CC(C)CCN1C(=O)CCC1(C)C(=O)NC1CCCCCCC1 (centres undefined) | 27 | 13 | 0.9 | 4 | 0.7
CS(=O)(=O)N1CCN(C(=O)c2cc(-c3ccncc3)nc3ccc(Cl)cc23)CC1 | 36 | 68* | 0.3 | 27 | 0.6
Cc1ccccc1Cn1c(=O)n(CC2CCC(C(=O)NCCc3ccccc3)CC2)c(=O)c2ccccc21 (centres undefined) | · | · | · | 1 | ·
Cc1ccnc(NC(=O)/C=C/c2cccs2)c1 | · | · | · | 10 | ·
COc1cc2c(cc1OC)CN(CC(=O)Nc1ccccc1C#N)CC2 | 55* | 60* | 0.4 | 1 | 0.5
COc1ccc(Cl)cc1NC(=O)CSc1nnc(-c2ccncc2)n1CC1CCCO1 (centres undefined) | 60* | 49 | 0.5 | 3 | 0.4
CCOC(=O)NC(=O)/C(C=Nc1ccc(Cl)c(Cl)c1Cl)=C(\C)O | · | · | · | 16 | ·
COC(=O)CN1C(=O)C(O)(CC(=O)c2ccc(C)cc2)c2ccccc21 (centres undefined) | 62* | 32 | 0.7 | 1 | 0.4
CCOC(=O)c1cnn(-c2ccccc2)c1-n1cccc1 | 55* | 27 | 0.7 | 16 | 0.4
Cc1ccc(Cl)cc1N1CCN(C(=O)c2cc3c(=O)[nH]c4ccccc4c3n2C)CC1 | · | · | · | 10 | ·
CCOC(=O)N1CCN(c2nc(-c3ccc(OC)cc3)no2)CC1 | 23 | 22 | 0.8 | 26 | 0.8
CC1CCC2(CC1)NC(=O)c1ccccc1O2 (centres undefined) | 93* | 22 | 0.8 | 8 | 0.1
O=C(Cn1c(CN2CCCCC2)nc2ccccc2c1=O)Nc1ccccc1 | 88* | 41 | 0.6 | 5 | 0.1
O=c1c2ccccc2[nH]c(=S)n1Cc1cccnc1 | 82* | 32 | 0.7 | 3 | 0.2
O=S(=O)(Nc1nc2ccccc2nc1NCc1ccco1)c1ccccc1 | -21 | 98* | 0 | 3 | 1.2
COC(=O)c1c(C(=O)OC)c(C)n(Cc2ccco2)c1C | 41 | 0 | 1 | 9 | 0.6
COc1ccc(S(=O)(=O)N2CCN(c3c(C)cccc3C)CC2)cc1OC | 99* | 94* | 0.1 | 8 | 0
O=[N+]([O-])c1ccc(/C=N/Nc2nc(-c3ccccc3)c3cc(Br)ccc3n2)o1 | -4 | -2 | 1 | 4 | 1
c1ccc(CSc2nnc(Cc3ccccn3)o2)cc1 | 9 | -5 | 1.1 | 7 | 0.9
O=S(=O)(N/N=C/c1ccc(OC2CSC2)cc1)c1ccccc1 | · | · | · | 27 | ·
CN(C)c1nc(N)nc(CSc2nc3cc(Cl)ccc3o2)n1 | -2 | -56 | 1.6 | 11 | 1
O=C(O)CNC(=O)c1ccc(S(=O)(=O)N2CCOCC2)cc1 | 1 | -2 | 1 | 14 | 1
CC(CNCc1ccc2c(c1)OCO2)NCc1ccc2c(c1)OCO2 (centres undefined) | 67* | 6 | 0.9 | 11 | 0.3
SMILES | CYP2C19 inhib | CYP2C9 inh | CYP2C9 activ | Measles CPE | CYP2C19 activ
Cc1cc(Cl)ccc1N=c1ssnc1Cl | -7 | 21 | 0.8 | 10 | 1.1
O=C(c1ccccc1)c1ccc2nc(N3CCN(C(=O)c4ccco4)CC3)c3nncn3c2c1 | 78* | 92* | 0.1 | 2 | 0.2
COc1ccc(OC)c(-c2cc(C3CCN(c4ncccc4[N+](=O)[O-])CC3)[nH]n2)c1 | 22 | 49 | 0.5 | 5 | 0.8
CC(=O)Nc1ccc(C(=O)n2nc(C)cc2C)cc1 | 4 | -8 | 1.1 | 7 | 1
CCC1=NN(C(=O)C(=O)NCCc2ccccc2)C(O)(C(F)(F)F)C1 (centres undefined) | 7 | 16 | 0.8 | 3 | 0.9
COc1ccc(C(=O)CSc2nnc(CCc3ccccc3)n2-c2ccccc2)cc1 | 22 | 5 | 0.9 | 25* | 0.8
CCCc1cc(C(=O)Nc2ccccc2SC)no1 | 20 | -304 | 4* | 3 | 0.8
CC12CC(c3ccccc3O1)N(C(=O)c1ccco1)C(=S)N2c1ccc(F)cc1 (centres undefined) | 63* | 45 | 0.6 | 1 | 0.4
O=C(O)COc1ccc(NC(=O)c2cccs2)cc1 | · | · | · | 48* | ·
